Test results published in PubChem BioAssay AID588849 (Broad Institute, 2011).
Measured potencies and affinities stand elsewhere. Activity calls are given as the source filed them. The rule behind the calls is not given here.

These compounds were tested against CAAX prenyl protease 2 (Homo sapiens) (UniProt Q9Y256) (assay: inhibition of Ras-converting CAAX protease Rce1 – biochemical, yeast membranes, quenched-peptide fluorescence, cherry-pick, dose response (AID 588849)). Conditions: yeast membrane fractions expressing human Rce1, quenched-peptide fluorescence, 4 h; series mostly up to 10 µM; activity change, negative = inhibition: at the top concentration.
CAAX prenyl protease 2 (Homo sapiens), sequence (Q9Y256 whole entry, looked up): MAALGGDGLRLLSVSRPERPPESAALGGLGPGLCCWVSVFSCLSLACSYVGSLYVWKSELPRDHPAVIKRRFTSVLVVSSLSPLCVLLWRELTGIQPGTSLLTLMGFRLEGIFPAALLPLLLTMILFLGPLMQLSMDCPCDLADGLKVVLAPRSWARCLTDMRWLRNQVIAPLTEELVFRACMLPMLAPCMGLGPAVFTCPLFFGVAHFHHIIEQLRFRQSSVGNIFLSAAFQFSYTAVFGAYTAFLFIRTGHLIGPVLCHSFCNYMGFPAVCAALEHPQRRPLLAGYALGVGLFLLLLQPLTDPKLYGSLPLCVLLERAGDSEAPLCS

Activity change, negative = inhibition, inactive:
O=C(C1=C[C@@H](C2CC2)C[C@@H](OCc2ccc(CO)cc2)O1)N1CCN(Cc2ccccc2)CC1 3.16%
CCC1(c2ccccc2)NC(=O)N(CC(=O)Nc2ccc3c(C)cc(=O)oc3c2)C1=O (configuration not stated) 138%
CC1(c2nnc(-c3cccc(Cl)c3)o2)CC(c2cccc(F)c2)=NO1 (configuration not stated) 4.59%
Cc1cc(C)n2cc(CSc3nncn3C)nc2n1 -26.3%
CCOC(=O)c1c(C2COc3ccccc3O2)csc1NC(=O)c1ccccc1 (configuration not stated) -4.75%
O=C(C1CCC(=O)N(C2CC2)C1)N1CCN(c2ccccc2Cl)CC1 (configuration not stated) 1.85%
COCc1c(Br)c(C)[nH]c(=O)c1C#N -4.46%
Cc1ccc2c(C)c(C(=O)N(Cc3ccc(F)cc3)C3CCS(=O)(=O)C3)oc2c1 (configuration not stated) 2.74%
CCCCCCCCCCOC(=O)Cn1c(COc2ccc(C)cc2)[n+](C)c2ccccc21 -18.4%
O=C(COC(=O)c1ccccc1Cc1ccccc1)NC1CCS(=O)(=O)C1 (configuration not stated) -12.4%
CCCCOC(=O)Nc1nc(C)c(C(=O)OCC)s1 2.25%
COc1ccc(CC(=O)OCC(=O)Nc2ccc(Br)cc2)cc1 -9.13%
CCCNC(=O)c1c(N)n(-c2ccc(S(N)(=O)=O)cc2)c2nc3ccccc3nc12 -168%
COc1ccc(-n2c(SCc3ccc([N+](=O)[O-])cc3)nnc2-c2ccc(C)cc2)cc1 -12.3%
CSC[C@H](NC(=O)COc1cc2c(c3oc(=O)cc(C)c13)CCC(C)(C)O2)C(=O)O 8.43%
CC(=O)Nc1ccc(Cl)cc1C1COC(=O)C1=N (configuration not stated) 8.43%
CC1=NN(c2ccccc2)C(=O)/C1=C\c1ccc(Br)s1 -15.8%
